# BAZ2B block = BAZ2B (human) inhibition; 360,000 tested, 4.4% active; AlphaScreen BAZ2B-H3K14Ac peptide displacement; Q9UIF8; Potency, µM (series often up to 114 µM), for inactives: top-dose activity change, negative = inhibition, most hits filed as inhibitors; also: % is scaled to controls: 0 for no effect and ±100 for the full control effect; nearly all actives have a fitted effect of over 60% in size
#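 BAZ2B 50 nM plus b-H3(5-23)K14Ac 50 nM, PBS pH 7.4/0.01% Tween-20, 30 min RT; compound added (max 110 uM), 30 min RT; streptavidin donor/Ni-chelate acceptor beads 10 ug/mL final, 20 min dark; AlphaScreen read.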
# Sfp PPTase inh = blocks B. subtilis Sfp PPTase activity | Potency, µM, for the others: largest response in the series, negative = inhibition, actives largely listed as inhibitors | Q9F4F7 | AID 1490 | Biochemical Sfp PPTase activity, qHTS | 310,000 tested, 3.5% active;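 also: the enzyme is Sfp with the accession as filed and its product quenches rhodamine fluorescence; 0% = enzyme reaction without inhibitor and -100% = no enzyme wells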
#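 Step 1, compound plus 15 nM Sfp-PPTase, 15 min, room temperature. Step 2, add rhodamine-CoA (5 uM) and BHQ-2-YbbR (12.5 uM). Step 3, read 525/598 nm fluorescence at 0 and 30 min.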
# G9a inh = G9a (human) methyltransferase inhibition. G9a H3K9 monomethylation, AlphaScreen, 2 h. Potency, µM (series often up to 102 µM), inactives show at the top dose activity, negative = inhibition, hits mostly inhibitors. 350,000 tested, 8.8% active. AID 504332; also: % is scaled to controls: 0 for no effect and ±100 for the full control effect; nearly all actives have a fitted effect of over 75% in size
#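 Methyltransferase reactions run at room temperature for 2 h (20 nM enzyme, 500 nM biotin-H3K9 peptide, 20 uM SAM) after a 15 min compound preincubation; product detected by AlphaScreen beads and anti-H3K9me1 antibody.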
# HP1b chromo inh = HP1-beta chromodomain-methylated histone interaction inhibition; AlphaScreen HP1-beta / biotin-H3K9me3 peptide binding; Potency, µM (series often up to 114 µM), without a hit: top-dose activity change, negative = inhibition, most hits filed as inhibitors; 390,000 tested, 0.56% active; also: nearly all actives have a fitted effect of over 70% in size
#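 AlphaScreen: HP1-beta (50 nM) preformed 30 min with biotin-H3(1-18)K9me3 peptide (50 nM) in PBS pH 7.4, 0.01% Tween-20. Compound added for 30 min at RT, then streptavidin donor/nickel chelate acceptor beads (10 ug/mL) for 30 min.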
# PLK1 PBD block = PLK1 (human) polo-box domain binding inhibition; Potency, µM, for the others: max response, negative = inhibition, most hits filed as inhibitors; 360,000 tested, 2.8% active; P53350; AID 720504; Plk1 PBD binding of FITC phosphopeptide, fluorescence polarization; also: series mostly up to about 57 µM; % is scaled to controls: 0 for no effect and ±100 for the full control effect; nearly all actives have a fitted effect of over 65% in size
# JMJD2A Tudor = inhibitors of human JMJD2A Tudor domain. O75164. AlphaScreen JMJD2A-Tudor / H3K4me3 peptide binding. Potency, µM (doses to about 114 µM), for inactives: at the highest dose activity change, negative = inhibition, actives largely listed as inhibitors. 390,000 tested, 4.4% active. AID 504339; also: % is scaled to controls: 0 for no effect and ±100 for the full control effect; nearly all actives have a fitted effect of over 50% in size
# * hit, by the source's call; u = inconclusive; x = no result given; [ ] = dose if it differs, or a comment. In the library only some 12% were active in any assay of this set; here they are far more common. Calls follow the shape of the dose curve; as a rule, active = well fitted curve in the direction sought with a large enough effect; inconclusive = small, poorly fitted or top-dose-only effect, or another doubt; inactive = no such curve, though single readings can be large; an effect the other way counts as inactive or inconclusive. Potency is read from the fitted curve at half-maximal effect.
SMILES,BAZ2B block,Sfp PPTase inh,G9a inh,HP1b chromo inh,PLK1 PBD block,JMJD2A Tudor
Cc1ccc(NS(=O)(=O)c2cc([N+](=O)[O-])ccc2NNC(=S)Nc2cc(C)ccc2C)c(C)c1,32µM*,-72%,2.5µM*,u,u,40µM*
O=S1(=O)N=C(OCc2ccccc2)c2ccccc21,x,x,x,x,x,-19%
COc1ccc(N(CC(=O)NC(C)c2ccccc2)S(=O)(=O)c2ccc(C)cc2)cc1 (stereo not given),-1%,18%,-6%,37%,-1%,-5%
CCCc1nc2oc3cc(OC)ccc3c(=O)c2c(=O)n1Cc1ccco1,u,32µM*,-20%[59 µM],-11%,-18%,u
CC(C)NS(=O)(=O)c1ccc(OCC(=O)N2CCN(c3ccccc3F)CC2)cc1,4%,x,1%[59 µM],42%,x,-2%
Cc1ccc(C)c(N2CCN(C(=O)CCCOc3cc(=O)n(C)c4ccccc34)CC2)c1,u,-32%,x,8%,1%,-34%
COc1ccc(C(=O)COC(=O)CN2C(=O)C3C4CCC(C4)C3C2=O)cc1 (stereo not given),-1%,19%,11%,8%,24µM*,50µM*
Cc1ccc(C(=O)O)cc1-n1c(C)ccc1-c1ccccc1,u,x,u,-5%,x,-31%
CCNC(=O)C1CC(=O)N(CCCc2ccccc2)C(=Nc2ccccc2)S1 (stereo not given),-1%,29%,21%,-2%,-10%,-14%
O=C(O)CNCC1COc2ccccc2O1 (stereo not given),u,-14%,18µM*,11%,-1%,4µM*
S=C(NCc1ccco1)Nc1ccc(Oc2ccccc2)cc1,u,20µM*,x,u,17µM*,-23%
CCc1ccc(OCC(O)CN2CCN(c3ccc(OC)cc3)CC2)cc1 (stereo not given),71µM*,-16%,10µM*,-16%,-4%,35µM*
Cc1ccc(N2CC(C(=O)Nc3c4c(nn3C(C)(C)C)CS(=O)(=O)C4)CC2=O)cc1 (stereo not given),-1%,8%,u,20%,-25%,-8%
O=[N+]([O-])c1ccc(CSc2ccccn2)cc1,-11%,-1%,2%,18%,-10%,-7%
Nc1nc(-c2ccc(F)cc2)cs1,u,9%,45µM*,-39%,u,-23%
COC(=O)c1ccc(NCc2cc(O)ccc2O)cc1O,x,x,x,56µM*,-6%,8.9µM*
CC1=C(C#N)C(c2ccccc2)C2=C(N1)c1ccccc1C2=O (stereo not given),32µM*,9%,45µM*,u,u,22µM*
CCOc1ccc(NC(=O)Cn2c(=O)oc3cc(S(=O)(=O)NC4CCCC4)ccc32)cc1,-33%,x,5%[59 µM],43%,x,-21%
Cc1ccc(-c2nc(SCCOc3ccccc3C)n3[nH]c(=O)cc3n2)cc1,8%,x,68%[59 µM],52%,x,-25%
CC(C)CC(=O)NC(=S)Nc1ccc(NC(=O)c2cccs2)cc1,-35%,18%,u,33%,-8%,1%
O=C1c2ccccc2C(=O)N1/N=C/c1ccc(O)c(O)c1,u,-30%,11µM*,-20%[57 µM],u,8.9µM*
CCn1c(CC(=O)Nc2ccc(C)cc2)n[nH]c1=S,u,0%,5µM*,8%,1%,3.5µM*
CCC(CNc1cc(OC)cc2cccnc12)NC1CCCCC1 (stereo not given),u,45µM*,5µM*,-11%,-26%,56µM*
CC(=O)OCOC(=O)CNc1ccccc1OCCOc1ccccc1NCC(=O)OCOC(C)=O,x,-15%,x,x,x,x
O=C1C(=C(c2ccccc2)c2ccccc2)Nc2ccccc21,11µM*,3%,-147%[59 µM],16µM*,1%,28µM*
c1ccc2c(c1)ccc1ncccc12,-15%,3%,-1%,20%,-16%,2%
CCOc1cccc(NC(=O)Cc2cccs2)c1,10%,15%,-3%,51%,-3%,-5%
CC1CC(C)CN(C(=O)CSc2nnc(-c3ccc(F)cc3)o2)C1 (stereo not given),-6%,-27%,71µM*,21%,-19%,-6%
COc1ccc(OC)c(NC(=O)CN2C(=O)CC(C)Sc3ccccc32)c1 (stereo not given),-15%,x,5%[59 µM],17%,x,-9%
